The record followed here is PubChem BioAssay (NCATS).

Calls of active or inactive are those of the source. Calls follow the shape of the dose curve; as a rule, active = well fitted activation curve with a large enough effect; inconclusive = small, poorly fitted or top-dose-only effect; inactive = flat fitted curve, though single readings scatter.

This assay in a line: Confirmation and Secondary Assay for Modulators of Hemoglobin Beta Chain Splicing at IVS2 705 locus (AID 930).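 Also: HeLa cells stably expressing the EGFP-705 splicing reporter; GFP fluorescence per well restored by corrected splicing of the IVS2-705 intron in EGFP; series mostly up to about 46 µM.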 The gist of the method: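 Read-out: total peak GFP fluorescence per well (488 nm excitation, 500-520 nm emission) by laser-scanning cytometry. Cells: HeLa EGFP-705 splicing reporter, 2 days compound exposure in Optimem/2% FCS.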

Turning to `CC(=O)OC1CC2C(C)(C)C(=O)CC[C@]2(C)C2CC[C@]3(C)C(=CC(=O)OC3c3ccoc3)[C@]12C` (stereo partly specified), the call was inactive.

As to `CC(=O)OC1CC(OC(C)=O)[C@]2(C)C(CC(OC(C)=O)[C@@]3(C)C4=CC(=O)OC(c5ccoc5)[C@]4(C)CCC32)C1(C)C` (stereo partly specified), the outcome was inactive.

`NC1C(O)OC(CO)[C@@H](O)[C@@H]1O[C@H]1O[C@@H](C(=O)O)C(O)C(O)C1O` (stereo partly specified): the molecule was called inactive.

For the molecule `COC(=O)C1OC(=O)C2OC23[C@]2(C)C(OC(C)=O)CC4C(C)(C)C(=O)CC[C@]4(C)C2CC[C@@]13C` (stereo partly specified), the result was inactive.

Regarding `O=C(O)C(S)[C@@H](S)C(=O)O` (stereo partly specified), the call was inactive.

Take `C=C1CCC2C(CC2(C)C)C(=O)CCC1O` (stereo unspecified): the call was inactive.

For `C=C1C(=O)OC2C[C@@]3(C)CCCC(C)C3=CC12` (stereo partly specified), the call was inactive.

Take `COc1ccc(-c2coc3cc(OC)cc(OC)c3c2=O)cc1`: the molecule was called inactive.

Regarding `CC1CC[C@@]23CCC4(C)[C@@]5(C)CCC6C(C)(C)C(=O)CC[C@@]6(C)C5C=C[C@@]4(OC2=O)C3C1C` (stereo partly specified), the molecule was called inactive.

Turning to `CC1(C)CC[C@]2(C(=O)O)CC[C@@]3(C)C(=CCC4[C@@]5(C)CCC(O)C(C)(C)C5CC[C@@]43C)C2C1` (stereo partly specified), the molecule was classed as inactive.

Regarding `O=C(O)/C=C/C=C/c1ccccc1`, the molecule was called inactive.
